Screening data: PubChem BioAssay, National Center for Advancing Translational Sciences (NCATS)
ELG1 repair inh – ELG1-dependent DNA repair inhibition | hit rate 2.3% among 330,000 | Potency, µM (highest dose often 46.1 µM), inactives show at the highest dose activity change, negative = inhibition, hits mostly inhibitors | HEK293T ELG1-luciferase reporter, luminescence, 16 h; DNA damage induced by 5-fluorouridine; also: % is scaled to controls: 0 for no effect and ±100 for the full control effect; nearly all actives have a fitted effect of over 55% in size
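In this reporter screen, reduction of luminescence relative to DMSO vehicle indicated activity. Compounds and 5-fluorouridine were added together to 2,000 cells per well, incubated for 16 hr at 37 °C, then developed with ONE-Glo.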
SW480 rerep – induces DNA re-replication in SW480 colon adenocarcinoma cells | hit rate 1.8% among 340,000 | SW480 DNA re-replication, Hoechst DNA content imaging, 48 h | Potency, µM (titrated, usually from 46.1 µM), for inactives: at the highest dose re-replication activation, hits mostly activators; also: % of control where 0% means no effect; nearly all actives have a fitted effect of over 55% in size
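Image-based DNA-content assay: after two days of treatment, nuclei were labelled with the DNA dye Hoechst and imaged, and hits were compounds raising the count of nuclei showing high fluorescence intensity.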
MCF10A rereplic – inducers of DNA re-replication in MCF 10A breast cells; MCF 10A DNA re-replication, Hoechst nuclear intensity, 48 h; hit rate 2.9% among 350,000; Potency, µM (series often up to 46.1 µM), for the others: top-dose activity, positive = re-replication, actives largely listed as activators; AID 624296; also: % of control where 0% means no effect; nearly all actives have a fitted effect of over 50% in size
KB-V1 cytotox – kills drug-selected multidrug resistant KB-V1 cells | Potency, µM (doses to about 46.1 µM), usual class: cytotoxic | KB-V1 MDR cells viability, CellTiter-Glo, 72 h | hit rate 3.4% among 400,000; also: % is scaled to controls: 0 for no effect and ±100 for the full control effect; nearly all actives have a fitted effect of over 60% in size
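Cytotoxicity via CellTiter-Glo luminescence after 72 h compound exposure at 37 degrees C. Cells: drug-selected KB-V1 line, DMEM phenol-red free plus 10% FBS. Compounds tested at multiple concentrations; normalized data fitted to concentration-effect curves.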
KB-3-1 cytotox – KB-3-1 parental cell cytotoxicity | KB-3-1 viability, CellTiter-Glo ATP luminescence, 72 h | Potency, µM (series often up to 46.1 µM), actives largely listed as cytotoxic | hit rate 1.4% among 400,000; also: % is scaled to controls: 0 for no effect and ±100 for the full control effect; nearly all actives have a fitted effect of over 60% in size
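Parental KB-3-1 adenocarcinoma cells in phenol-red-free DMEM with 10% FBS were pin-treated with compounds at several concentrations, incubated 72 h at 37 °C, and viability read by CellTiter-Glo luminescence; concentration-effect curves were fitted after normalization.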
* marks the source's active call; other numbers are inactive results; ! = a repeat was not active; [ ] = remark or other dose. Shown are actives, neighbours in structure and some others; about 8.1% of the full set was active somewhere. Calls follow the shape of the dose curve; as a rule, active = well fitted curve in the direction sought with a large enough effect; inconclusive = small, poorly fitted or top-dose-only effect, or another doubt; inactive = no such curve, though single readings can be large; an effect the other way counts as inactive or inconclusive. Potency is read from the fitted curve at half-maximal effect.

Screening Cc1ccc(Cl)cc1N1CCN(C(=O)COc2ccc(S(=O)(=O)NC(C)C)cc2)CC1 returned ELG1 repair inh 7.31µM*, SW480 rerep -1.8%, MCF10A rereplic 9.8%, KB-V1 cytotox inconclusive and KB-3-1 cytotox inconclusive.
CC(=O)Nc1ccc(C(=O)N(C)C(C(=O)Nc2ccc(C)cc2)c2ccccn2)cc1 (stereo unspecified) was read as ELG1 repair inh 9.3%, SW480 rerep -124.7%, MCF10A rereplic 13.6%, KB-V1 cytotox inactive and KB-3-1 cytotox inactive.
Screening COc1cc(-c2nnc(SCc3ccccc3Cl)o2)cc(OC)c1OC returned ELG1 repair inh inconclusive, SW480 rerep -4.0%, MCF10A rereplic 20.6µM*, KB-V1 cytotox 2.31µM* and KB-3-1 cytotox inactive.
FC(F)(F)c1ccc(Cl)c(Nc2nnc(-c3ccncc3)s2)c1 was read as KB-V1 cytotox inactive and KB-3-1 cytotox inactive.
Screening CCOC(=O)C1CCCN(C(=O)COc2ccc(C(=O)c3ccc(F)cc3)cc2)C1 (stereo unspecified) returned ELG1 repair inh inconclusive, SW480 rerep 2.8%, MCF10A rereplic 13.6%, KB-V1 cytotox inactive and KB-3-1 cytotox inactive.
`COc1ccc(NC(=O)CN(C)CC(=O)NC2CCCCC2C)cc1` (stereo unspecified) gave ELG1 repair inh 11.5%, SW480 rerep 1.2%, MCF10A rereplic 6.2%, KB-V1 cytotox 18.4µM* and KB-3-1 cytotox inactive.
For COc1ccc(-c2cc(C(=O)NCC(c3ccccc3)N(C)C)c3ccccc3n2)cc1OC (stereo unspecified) the results were ELG1 repair inh -19.3%, SW480 rerep 18.4µM*, MCF10A rereplic 18.4µM*, KB-V1 cytotox inactive and KB-3-1 cytotox inactive.
`Cc1[nH]c(=O)[nH]c(=O)c1S(=O)(=O)N(C)Cc1ccccc1` gave ELG1 repair inh -0.8%, SW480 rerep -4.9%, MCF10A rereplic -0.7%, KB-V1 cytotox inactive and KB-3-1 cytotox inactive.
Screening CC(C)CN(C(=O)COC(=O)C1CC1)c1c(N)n(Cc2ccccc2)c(=O)[nH]c1=O returned ELG1 repair inh 16.7%, SW480 rerep -4.1%, MCF10A rereplic -1.4%, KB-V1 cytotox inactive and KB-3-1 cytotox inconclusive.
`COc1cc(/C=N/NC(=S)NCc2ccccc2)ccc1OCC#N` gave ELG1 repair inh inconclusive, SW480 rerep 4.2%, MCF10A rereplic 2.3%, KB-V1 cytotox inconclusive and KB-3-1 cytotox inactive.
For Cc1sc2ncnc(N3CCC(C(=O)NNC(=O)COc4cccc(C(F)(F)F)c4)CC3)c2c1C the results were ELG1 repair inh inconclusive, SW480 rerep -3.8%, MCF10A rereplic inconclusive, KB-V1 cytotox inactive and KB-3-1 cytotox inactive.
Cc1cc(C(=O)NC2CCCc3c2cnn3-c2cc(F)cc(F)c2)nn1C (stereo unspecified) was read as ELG1 repair inh -9.2%, SW480 rerep -2.6%, MCF10A rereplic 18.0%, KB-V1 cytotox inconclusive and KB-3-1 cytotox inactive.
Screening Cn1ccnc1C(=O)c1cc(SCC(=O)NC2CC2)nc2ccccc12 returned ELG1 repair inh inconclusive, SW480 rerep -4.4%, MCF10A rereplic -0.2%, KB-V1 cytotox inactive and KB-3-1 cytotox inactive.
`O=C(COC(=O)/C=C/c1cccc(C(F)(F)F)c1)NC(c1ccccc1)c1ccccc1` gave ELG1 repair inh 5.9%, SW480 rerep 4.8%, MCF10A rereplic -2.8%, KB-V1 cytotox inactive and KB-3-1 cytotox inconclusive.
CN(CC(=O)Nc1ccccc1Cl)C(=O)CSc1nc2ccccc2s1 was read as ELG1 repair inh 14.4%, SW480 rerep 1.9%, MCF10A rereplic -3.1%, KB-V1 cytotox 16.4µM* and KB-3-1 cytotox inactive.
For CCOc1ccc(NC(=O)CN(C)C(=O)c2ccncc2)cc1OCC the results were ELG1 repair inh -1.0%, SW480 rerep 1.7%, MCF10A rereplic 0.1%, KB-V1 cytotox inactive and KB-3-1 cytotox inactive.
O=C(COc1ccc([N+](=O)[O-])cc1Cl)NCCN1C(=O)CSC1=O was read as ELG1 repair inh 13.2%, SW480 rerep -19.8%, MCF10A rereplic -1.7%, KB-V1 cytotox inactive and KB-3-1 cytotox inactive.
For CCS(=O)(=O)Nc1ccc(-c2cc(-c3ccccc3)c3cc(C)ccc3n2)cc1 the results were ELG1 repair inh inconclusive, SW480 rerep inconclusive, MCF10A rereplic 14.6µM*, KB-V1 cytotox inactive and KB-3-1 cytotox inactive.
COc1ccc(N(CC(=O)Nc2ccccc2OC)S(=O)(=O)c2ccc(NC(C)=O)cc2)cc1 was read as ELG1 repair inh inconclusive, SW480 rerep 18.4µM*, MCF10A rereplic 13µM*, KB-V1 cytotox inconclusive and KB-3-1 cytotox 20.6µM*.
`CCCC(=O)NC(c1ccccc1OC)c1ccc2cccnc2c1O` (stereo unspecified) gave ELG1 repair inh 4.11µM*, SW480 rerep inconclusive, MCF10A rereplic 16.9%, KB-V1 cytotox inconclusive and KB-3-1 cytotox inconclusive.
Screening O=C(NCCC1=CCCCC1)c1cnccn1 returned ELG1 repair inh inconclusive, SW480 rerep 5.3%[9.22 µM], MCF10A rereplic -26.9%, KB-V1 cytotox inactive and KB-3-1 cytotox inactive.
S=c1[nH]nc(COc2ccccc2)n1/N=C/c1ccncc1 was read as ELG1 repair inh -19.2%, SW480 rerep 1.1%, MCF10A rereplic 2.0%, KB-V1 cytotox inactive and KB-3-1 cytotox inactive.
`Cc1sc2nc(-c3ccccn3)[nH]c(=O)c2c1-c1ccccc1` gave ELG1 repair inh -18.1%, SW480 rerep 23.1µM*, MCF10A rereplic inconclusive, KB-V1 cytotox inactive and KB-3-1 cytotox inconclusive.
Screening CSc1ccccc1C(=O)NCCSc1ccccc1 returned ELG1 repair inh inconclusive, SW480 rerep -1.6%, MCF10A rereplic 19.6%, KB-V1 cytotox 18.4µM* and KB-3-1 cytotox inactive.
`Cc1c(C(=O)NC(=S)Nc2ccc(N3CCOCC3)cc2)cccc1[N+](=O)[O-]` gave ELG1 repair inh -0.9%, SW480 rerep -3.2%, MCF10A rereplic 4.1%, KB-V1 cytotox inactive and KB-3-1 cytotox inactive.
Cc1ccc2nc(-c3ccc4c(c3)OCCO4)cn2c1 was read as ELG1 repair inh inconclusive, SW480 rerep 2.59µM*, MCF10A rereplic 5.8µM*, KB-V1 cytotox inconclusive and KB-3-1 cytotox 3.66µM*.
Screening N/C(=N\OC(=O)CCc1ccccc1)c1ccc(Br)cc1 returned ELG1 repair inh 6.6%, SW480 rerep -4.1%, MCF10A rereplic -0.7%, KB-V1 cytotox inactive and KB-3-1 cytotox inactive.
CCOC(=O)C1(Cc2ccccc2)CCN(Cc2nccn2CC)CC1 was read as ELG1 repair inh -0.4%, SW480 rerep inconclusive, MCF10A rereplic inconclusive, KB-V1 cytotox inactive and KB-3-1 cytotox inactive.
O=C(NCc1cccnc1)C(=O)NCC(c1ccco1)N1CCN(c2ccc(F)cc2)CC1 (stereo unspecified) was read as ELG1 repair inh -20.3%, SW480 rerep -105.7%, MCF10A rereplic -1.6%, KB-V1 cytotox 2.59µM* and KB-3-1 cytotox inconclusive.
`O=S(=O)(NC1CCCCC1)c1ccc(Cl)s1` gave ELG1 repair inh 9.9%, SW480 rerep inconclusive, MCF10A rereplic 20.6µM*, KB-V1 cytotox inconclusive and KB-3-1 cytotox inactive.
